According to PubChem BioAssay (Tox21):
“And” between values parts separate entries of the source, which are not always exact repeats. Equal values may be shown once. Inconclusive results are not listed. More than one record can exist for a structure, and the calls need not agree. The source made the active and inactive calls. Calls follow the shape of the dose curve; as a rule, active = well fitted curve in the direction sought with a large enough effect in the repeat runs; inconclusive = weak or mixed curves; inactive = no such curve, though single readings can be large; an effect the other way counts as inactive or inconclusive.

Experiments:
[1] = Human pregnane X receptor (PXR) small molecule agonists, qHTS cell viability counter screen (AID 1346977); also: nearly all actives have a fitted effect of over 50% in size; also: potency is read from the fitted curve at half-maximal effect
In short: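 PXR-Luc HepG2, 2,000 cells/well, 5% charcoal-stripped FBS; 5hr settle; cpd 24hr, 37C/5% CO2; CellTiter-Fluor at 23hr, read 1hr later (fluorescence).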

[2] = Caspase-3/7 induction in HepG2 cells by small molecules, qHTS assay (AID 1346978); also: nearly all actives have a fitted effect of over 15% in size; also: potency is read from the fitted curve at half-maximal effect
In short: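 Wild-type HepG2 cells (2,000/well) were settled 5 h at 37 C, 5% CO2, then exposed to compounds in DMSO for 17 h. Caspase-3/7 activity was read by luminescence 30 min after adding Caspase-Glo 3/7 reagent at room temperature.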

[3] = Caspase-3/7 induction in CHO-K1 cells by small molecules, qHTS cell viability counter screen (AID 1346979); also: nearly all actives have a fitted effect of over 35% in size; also: potency is read from the fitted curve at half-maximal effect
In short: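 Cells (CHO-K1, wild type) are plated at 1,500 per well and incubated 5hr. Test compounds in DMSO are then pinned in, followed by 16hr at 37C and 5% CO2. Viability is read by CellTiter-Fluor fluorescence after 1hr.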

[4] = Caspase-3/7 induction in CHO-K1 cells by small molecules, qHTS assay (AID 1346980); also: nearly all actives have a fitted effect of over 15% in size
In short: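 Wild-type cells were seeded at 1,500 per well and settled 5 hr at 37 C, 5% CO2, then exposed to DMSO-dissolved compounds for 17 hr. Caspase-Glo 3/7 reagent was added, and luminescence was read after 30min at room temperature.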

[5] = Caspase-3/7 induction in HepG2 cells by small molecules, qHTS cell viability counter screen (AID 1346981); also: nearly all actives have a fitted effect of over 30% in size; also: potency is read from the fitted curve at half-maximal effect
In short: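 HepG2, WT, 2,000 cells/well; 5 hr pre-incubation 37 C/5% CO2; compound pin-transferred from DMSO; 16 hr exposure; CellTiter-Fluor, 1 hr; fluorescence read.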

[6] = target: Nuclear receptor subfamily 1 group I member 2 (Homo sapiens) (UniProt O75469); assay: Human pregnane X receptor (PXR) small molecule agonists, qHTS assay (AID 1346982); also: nearly all actives have a fitted effect of over 35% in size; also: potency is read from the fitted curve at half-maximal effect
In short: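 Luciferase signal from ONE-Glo (30 min, room temperature) measured activation of hPXR-driven CYP3A4 reporter expression in PXR-Luc HepG2 cells treated with compounds for 24 hr at 37 C.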

[7] = target: Cytochrome P450 2D6 (Homo sapiens) (UniProt P10635); assay: Cytochrome P450 Family 2 Subfamily D Member 6 (CYP2D6) small molecule antagonists: luciferase reporter qHTS assay (AID 1671196); also: nearly all actives have a fitted effect of over 50% in size; also: potency is read from the fitted curve at half-maximal effect
In short: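 Read-out is luminescence from luciferin formed by CYP2D6 turnover of a proluciferin substrate, recorded as relative luminescence units. Reactions ran 1 h at room temperature after NADPH regeneration solution was added.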

[8] = target: Cytochrome P450 2C19 (Homo sapiens) (UniProt P33261); assay: Cytochrome P450 Family 2 Subfamily C Member 19 (CYP2C19) small molecule antagonists: luciferase reporter qHTS assay (AID 1671197); also: nearly all actives have a fitted effect of over 65% in size; also: potency is read from the fitted curve at half-maximal effect
In short: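 P450-Glo CYP2C19 screening system; proluciferin substrate; DMSO compound stocks; 10 min RT preincubation; NADPH regeneration, 1 h at 37C; luciferin detection reagent, 20 min RT; luminescence as RLU.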

[9] = target: Cytochrome P450 2C9 (Homo sapiens) (UniProt P11712); assay: Cytochrome P450 Family 2 Subfamily C Member 9 (CYP2C9) small molecule antagonists: luciferase reporter qHTS assay (AID 1671198); also: nearly all actives have a fitted effect of over 50% in size; also: potency is read from the fitted curve at half-maximal effect
In short: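 CYP2C9 activity was measured with a P450-Glo proluciferin substrate. Enzyme–substrate mix was held with compound for 10 min at room temperature, then NADPH regeneration solution was added for 1 h at 37C. Luciferin product was read as luminescence.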

[10] = target: Cytochrome P450 1A2 (Homo sapiens) (UniProt P05177); assay: Cytochrome P450 Family 1 Subfamily A Member 2 (CYP1A2) small molecule antagonists: luciferase reporter qHTS assay (AID 1671199); also: nearly all actives have a fitted effect of over 50% in size; also: potency is read from the fitted curve at half-maximal effect
In short: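 P450-Glo CYP1A2, 1536-well qHTS: enzyme/proluciferin substrate + cpd (DMSO), 10 min RT; NADPH regen, 1 h RT; detection reagent, 20 min; luminescence, RLU.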

[11] = target: Voltage-gated inwardly rectifying potassium channel KCNH2 (Homo sapiens) (UniProt Q12809); assay: Human Ether-a-go-go-Related Gene (hERG) channel small molecule antagonists: fluorescence cell-based qHTS assay (AID 1671200); also: nearly all actives have a fitted effect of over 50% in size; also: potency is read from the fitted curve at half-maximal effect
In short: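 Channel function was assessed by thallium flux. Cells seeded the previous day and kept at 37 C took up FluxOR II dye over 1 h in the dark at room temperature, then sat another 10 min before stimulation.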

[12] = target: Nuclear receptor subfamily 1 group I member 2 (Rattus norvegicus) (UniProt Q9R1A7); assay: Rat pregnane X receptor (rPXR) activation by small molecules, qHTS assay (AID 1346983); settings: rPXR luciferase reporter cells, One-Glo luminescence, 24 h; max activation: stronger effect = higher value; also: nearly all actives have a fitted effect of over 20% in size
In short: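 Cell-based rPXR luciferase reporter assay, 2,000 cells per well, rested 5hr at 37 C before compound addition in DMSO, then 24 hr at 37 C. One-Glo reagent was added and luminescence read after 30 min at room temperature.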

[13] = target: Nuclear receptor subfamily 1 group I member 2 (Homo sapiens) (UniProt O75469); assay: Human pregnane X receptor (PXR) activation by small molecules, qHTS assay (AID 1346985); also: nearly all actives have a fitted effect of over 40% in size
In short: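 DPX-2 cells (HepG2 co-transfected with a PXR response element and a CYP3A4-promoter luciferase construct) were seeded at 2,000 per well, rested 5 hr at 37C, then exposed to DMSO-dissolved compounds for 24 hr. Activation was read as luciferase luminescence.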

[14] = target: Cytochrome P450 3A4 (Homo sapiens) (UniProt P08684); assay: Cytochrome P450 Family 3 Subfamily A Member 4 (CYP3A4) small molecule antagonists: luciferase reporter qHTS assay (AID 1671201); also: nearly all actives have a fitted effect of over 50% in size; also: potency is read from the fitted curve at half-maximal effect
In short: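 Compounds in DMSO were pin-transferred onto CYP3A4 enzyme-substrate mix and held 10 min at room temperature. NADPH regenerating solution started the reaction for 1 h; luciferin detection reagent stopped it, and luminescence was read after 20 min.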

[15] = target: Nuclear receptor subfamily 1 group I member 2 (Homo sapiens) (UniProt O75469); assay: CYP3A4 induction through human pregnane X receptor (PXR) by small molecules, qHTS assay (AID 1346984); also: nearly all actives have a fitted effect of over 40% in size; also: potency is read from the fitted curve at half-maximal effect
In short: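 Luminescence readout: luciferase signal after One-Glo (30 min, room temperature), following 3 h at 37C with 3uM final Luciferin-IPA P450 substrate. Cells were DPX-2 (HepG2, PXR/CYP3A4-luc co-transfected) dosed for 24 h.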
% is scaled to controls: 0 for no effect and ±100 for the full control effect.

Chain of Nuclear receptor subfamily 1 group I member 2 (Homo sapiens) (O75469 whole entry, looked up): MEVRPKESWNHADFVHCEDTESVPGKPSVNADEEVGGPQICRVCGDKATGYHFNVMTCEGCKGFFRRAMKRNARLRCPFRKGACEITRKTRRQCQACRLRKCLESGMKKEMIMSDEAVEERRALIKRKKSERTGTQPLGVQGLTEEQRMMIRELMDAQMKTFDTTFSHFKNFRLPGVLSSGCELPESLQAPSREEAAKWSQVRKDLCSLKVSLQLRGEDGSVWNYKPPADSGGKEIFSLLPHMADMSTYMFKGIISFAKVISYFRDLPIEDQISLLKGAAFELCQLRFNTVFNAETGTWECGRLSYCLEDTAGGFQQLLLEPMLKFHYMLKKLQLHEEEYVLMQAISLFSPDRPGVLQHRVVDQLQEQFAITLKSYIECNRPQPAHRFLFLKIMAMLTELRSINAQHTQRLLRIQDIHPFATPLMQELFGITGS
Chain of Cytochrome P450 1A2 (Homo sapiens) (P05177 whole entry, looked up): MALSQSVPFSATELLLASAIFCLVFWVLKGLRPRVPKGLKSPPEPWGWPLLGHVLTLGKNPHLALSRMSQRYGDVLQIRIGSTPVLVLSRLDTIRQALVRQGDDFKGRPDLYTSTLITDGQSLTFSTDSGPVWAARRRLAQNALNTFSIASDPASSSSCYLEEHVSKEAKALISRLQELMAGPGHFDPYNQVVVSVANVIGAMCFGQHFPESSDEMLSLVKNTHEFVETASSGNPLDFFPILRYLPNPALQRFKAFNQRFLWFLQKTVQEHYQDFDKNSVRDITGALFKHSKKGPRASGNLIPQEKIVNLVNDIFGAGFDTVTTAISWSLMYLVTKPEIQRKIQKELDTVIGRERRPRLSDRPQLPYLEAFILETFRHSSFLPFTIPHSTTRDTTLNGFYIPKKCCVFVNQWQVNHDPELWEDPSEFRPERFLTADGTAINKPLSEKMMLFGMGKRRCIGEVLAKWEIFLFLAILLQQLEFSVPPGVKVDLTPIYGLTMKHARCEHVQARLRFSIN
Chain of Cytochrome P450 2C19 (Homo sapiens) (P33261 whole entry, looked up): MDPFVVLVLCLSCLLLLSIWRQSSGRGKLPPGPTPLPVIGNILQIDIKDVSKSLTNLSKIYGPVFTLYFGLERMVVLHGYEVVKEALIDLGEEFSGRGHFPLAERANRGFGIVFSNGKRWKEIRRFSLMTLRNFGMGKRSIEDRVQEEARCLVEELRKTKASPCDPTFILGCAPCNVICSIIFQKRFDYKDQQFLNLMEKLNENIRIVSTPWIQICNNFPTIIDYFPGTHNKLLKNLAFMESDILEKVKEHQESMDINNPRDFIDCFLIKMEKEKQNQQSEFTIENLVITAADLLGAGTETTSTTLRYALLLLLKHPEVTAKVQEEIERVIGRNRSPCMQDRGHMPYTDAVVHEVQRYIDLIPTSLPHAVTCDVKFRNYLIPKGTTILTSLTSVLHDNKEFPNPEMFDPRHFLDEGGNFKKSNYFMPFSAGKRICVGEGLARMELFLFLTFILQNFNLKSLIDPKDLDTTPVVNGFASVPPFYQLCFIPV
Chain of Cytochrome P450 2D6 (Homo sapiens) (P10635 whole entry, looked up): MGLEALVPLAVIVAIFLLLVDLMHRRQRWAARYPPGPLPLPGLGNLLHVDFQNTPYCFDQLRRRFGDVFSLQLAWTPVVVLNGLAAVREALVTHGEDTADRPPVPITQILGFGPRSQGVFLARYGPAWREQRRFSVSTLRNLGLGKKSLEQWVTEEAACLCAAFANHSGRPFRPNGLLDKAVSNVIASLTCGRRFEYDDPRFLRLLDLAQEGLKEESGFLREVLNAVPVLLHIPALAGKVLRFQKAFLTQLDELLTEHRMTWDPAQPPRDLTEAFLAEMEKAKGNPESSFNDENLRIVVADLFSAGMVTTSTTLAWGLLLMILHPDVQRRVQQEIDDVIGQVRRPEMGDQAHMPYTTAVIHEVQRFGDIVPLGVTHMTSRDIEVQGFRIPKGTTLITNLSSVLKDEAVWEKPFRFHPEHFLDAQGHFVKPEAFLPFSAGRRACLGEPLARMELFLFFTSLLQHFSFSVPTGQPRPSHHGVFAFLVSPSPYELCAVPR
Chain of Voltage-gated inwardly rectifying potassium channel KCNH2 (Homo sapiens) (Q12809 whole entry, looked up): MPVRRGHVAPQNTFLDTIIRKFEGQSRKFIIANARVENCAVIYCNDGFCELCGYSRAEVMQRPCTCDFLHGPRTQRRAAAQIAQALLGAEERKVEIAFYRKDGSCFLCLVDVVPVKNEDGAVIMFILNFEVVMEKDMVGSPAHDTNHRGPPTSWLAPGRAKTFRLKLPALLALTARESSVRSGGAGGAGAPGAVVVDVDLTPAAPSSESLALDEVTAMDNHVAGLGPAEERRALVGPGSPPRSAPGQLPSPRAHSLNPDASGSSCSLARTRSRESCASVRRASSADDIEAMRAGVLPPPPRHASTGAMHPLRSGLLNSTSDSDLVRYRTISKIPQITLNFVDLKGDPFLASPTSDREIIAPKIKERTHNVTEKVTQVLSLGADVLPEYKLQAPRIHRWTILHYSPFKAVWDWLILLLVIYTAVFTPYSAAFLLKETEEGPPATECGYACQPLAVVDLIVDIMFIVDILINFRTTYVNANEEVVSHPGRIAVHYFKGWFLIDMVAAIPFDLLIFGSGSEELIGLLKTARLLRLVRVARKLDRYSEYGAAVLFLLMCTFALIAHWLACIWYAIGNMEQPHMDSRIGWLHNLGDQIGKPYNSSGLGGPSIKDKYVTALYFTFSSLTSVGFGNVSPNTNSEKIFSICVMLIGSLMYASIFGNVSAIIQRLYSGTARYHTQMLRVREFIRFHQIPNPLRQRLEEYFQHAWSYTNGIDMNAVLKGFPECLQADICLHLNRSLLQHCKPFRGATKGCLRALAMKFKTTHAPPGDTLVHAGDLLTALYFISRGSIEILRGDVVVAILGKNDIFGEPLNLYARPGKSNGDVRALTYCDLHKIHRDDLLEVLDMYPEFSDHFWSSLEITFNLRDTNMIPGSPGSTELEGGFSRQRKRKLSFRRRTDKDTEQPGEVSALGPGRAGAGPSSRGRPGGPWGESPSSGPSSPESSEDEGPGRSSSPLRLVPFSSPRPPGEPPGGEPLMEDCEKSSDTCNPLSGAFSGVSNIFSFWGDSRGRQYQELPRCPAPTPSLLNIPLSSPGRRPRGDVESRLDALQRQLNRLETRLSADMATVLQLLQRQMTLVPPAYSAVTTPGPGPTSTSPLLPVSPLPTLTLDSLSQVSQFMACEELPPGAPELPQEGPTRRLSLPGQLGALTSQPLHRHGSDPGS
Chain of Cytochrome P450 3A4 (Homo sapiens) (P08684 whole entry, looked up): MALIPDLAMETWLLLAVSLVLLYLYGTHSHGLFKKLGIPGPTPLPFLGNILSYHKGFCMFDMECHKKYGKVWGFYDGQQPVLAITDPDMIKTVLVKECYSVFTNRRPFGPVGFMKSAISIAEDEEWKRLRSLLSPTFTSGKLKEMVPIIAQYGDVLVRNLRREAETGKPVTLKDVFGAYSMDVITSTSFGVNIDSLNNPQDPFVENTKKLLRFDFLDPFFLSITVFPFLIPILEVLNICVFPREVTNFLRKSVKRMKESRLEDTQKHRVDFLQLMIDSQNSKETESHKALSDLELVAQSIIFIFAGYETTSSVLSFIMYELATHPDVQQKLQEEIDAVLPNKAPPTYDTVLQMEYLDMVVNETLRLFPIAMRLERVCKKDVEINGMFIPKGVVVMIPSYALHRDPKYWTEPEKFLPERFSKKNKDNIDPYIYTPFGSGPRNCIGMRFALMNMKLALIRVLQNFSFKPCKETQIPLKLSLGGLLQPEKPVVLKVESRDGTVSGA
Chain of Nuclear receptor subfamily 1 group I member 2 (Rattus norvegicus) (Q9R1A7 whole entry, looked up): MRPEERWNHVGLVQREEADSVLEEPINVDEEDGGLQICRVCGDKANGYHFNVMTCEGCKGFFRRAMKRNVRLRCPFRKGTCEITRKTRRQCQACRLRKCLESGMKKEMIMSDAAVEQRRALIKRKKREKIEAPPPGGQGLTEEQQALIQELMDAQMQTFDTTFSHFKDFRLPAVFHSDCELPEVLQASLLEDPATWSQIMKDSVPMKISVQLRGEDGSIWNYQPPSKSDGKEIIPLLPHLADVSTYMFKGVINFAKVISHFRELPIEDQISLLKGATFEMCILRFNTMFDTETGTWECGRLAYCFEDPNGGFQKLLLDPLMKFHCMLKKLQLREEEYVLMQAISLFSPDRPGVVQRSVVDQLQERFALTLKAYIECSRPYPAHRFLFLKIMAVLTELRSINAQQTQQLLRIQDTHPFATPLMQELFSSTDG
Chain of Cytochrome P450 2C9 (Homo sapiens) (P11712 whole entry, looked up): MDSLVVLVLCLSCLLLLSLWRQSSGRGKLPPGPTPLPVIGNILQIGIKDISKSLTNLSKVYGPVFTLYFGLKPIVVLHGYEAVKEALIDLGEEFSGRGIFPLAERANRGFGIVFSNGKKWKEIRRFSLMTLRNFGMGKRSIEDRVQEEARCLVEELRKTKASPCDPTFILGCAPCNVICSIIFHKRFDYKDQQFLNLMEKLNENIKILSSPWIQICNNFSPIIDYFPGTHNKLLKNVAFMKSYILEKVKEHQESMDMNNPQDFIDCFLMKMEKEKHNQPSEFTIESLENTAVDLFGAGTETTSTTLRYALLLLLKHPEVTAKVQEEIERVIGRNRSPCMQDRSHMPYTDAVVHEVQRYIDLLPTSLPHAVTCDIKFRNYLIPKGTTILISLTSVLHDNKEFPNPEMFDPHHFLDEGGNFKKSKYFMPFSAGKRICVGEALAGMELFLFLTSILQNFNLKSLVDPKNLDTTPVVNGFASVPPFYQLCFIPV

CC(C)C(=O)Nc1ccc([N+](=O)[O-])c(C(F)(F)F)c1
inactive: Potency [2] | Potency [4] | Potency [5] | Potency [11]
50.1 µM (active) and inactive: Potency [1]
active: Potency [3] 44.5 µM and 54.5 µM and 26.6 µM | Potency [6] 35.4 µM and 34.4 µM and 29.8 µM | Potency [7] 36.6 µM and 63.3 µM | Potency [8] 18.3 µM and 22.4 µM and 7.76 µM | Potency [9] 32.6 µM and 31.7 µM and 15.5 µM | Potency [10] 1.63 µM and 5.03 µM and 2.57 µM

O=C(O)CC(O)C(=O)O (stereo unspecified)
inactive and 35.6 µM (active): Potency [10]
inactive: Potency [1] | Potency [2] | Potency [3] | Potency [4] | Potency [5] | Potency [6] | max activation [12] -2.6% | outcome [13] | Potency [7] | Potency [9] | Potency [11] | Potency [14]

Nc1ccc(S(N)(=O)=O)cc1
inactive: Potency [1] | Potency [2] | Potency [4] | Potency [5]
48.8 µM (active) and inactive: Potency [3]

CC(=O)Nc1c(I)c(NC(C)=O)c(I)c(C(=O)O)c1I
inactive and 79.6 µM (active): Potency [8]
inactive: Potency [1] | Potency [2] | Potency [3] | Potency [4] | Potency [5] | Potency [7] | Potency [9] | Potency [10] | Potency [11] | Potency [14]
24.3 µM (active) and inactive: Potency [6]

Cc1cc(C)nc(NS(=O)(=O)c2ccc(N)cc2)n1
80.6 µM (active) and inactive: Potency [8]
inactive: Potency [1] | Potency [2] | Potency [3] | Potency [4] | Potency [5] | Potency [6] | Potency [7] | Potency [9] | Potency [10] | Potency [11] | Potency [14]

Cn1c(=O)c2c(ncn2C)n(C)c1=O
61.9 µM (active) and inactive: Potency [3] | Potency [5]
39.8 µM (active) and inactive: Potency [1]
inactive: Potency [2] | Potency [4] | Potency [11]

CN1CCc2cccc3c2[C@H]1Cc1ccc(O)c(O)c1-3
active: Potency [1] 43.7 µM and 18.1 µM and 29.8 µM | Potency [3] 55 µM and 22.8 µM and 23.7 µM | Potency [15] 6.31 µM | Potency [7] 45.3 µM and 11.8 µM and 38.9 µM
inactive: Potency [2] | Potency [4] | Potency [6] | max activation [12] 9.82% | outcome [13] | Potency [8]

COc1ccc2cc(S(=O)(=O)N[C@H](CC(=O)N[C@H](Cc3ccc(CN4[C@H](C)CCC[C@@H]4C)cc3)C(=O)N(C)C(C)C)c3ccc4c(c3)OCO4)ccc2c1
active: Potency [1] 13 µM | Potency [2] 57.9 µM | Potency [3] 51.6 µM | Potency [5] 29 µM | Potency [7] 169 nM | Potency [9] 59.9 µM | Potency [11] 7.34 µM | Potency [14] 0.0949 µM
inactive: Potency [4] | Potency [6] | Potency [10]

CCOC(N)=O
60 µM (active) and inactive: Potency [8]
inactive: Potency [1] | Potency [2] | Potency [3] | Potency [4] | Potency [6] | max activation [12] -2.09% | Potency [15] | outcome [13] | Potency [7] | Potency [9] | Potency [10] | Potency [11] | Potency [14]

CC1(C)S[C@@H]2[C@H](NC(=O)[C@H](N)c3ccccc3)C(=O)N2[C@H]1C(=O)O
44.5 µM (active) and inactive: Potency [7]
inactive: Potency [1] | Potency [2] | Potency [3] | Potency [4] | Potency [6] | Potency [8] | Potency [10] | Potency [14]

Cc1ncc([N+](=O)[O-])n1CCO
inactive: Potency [1] | Potency [2] | Potency [3] | Potency [4] | Potency [6] | Potency [7] | Potency [8] | Potency [9] | Potency [10] | Potency [11] | Potency [14]

CN(C)CCOC(c1ccccc1)c1ccccc1
inactive: Potency [1] | Potency [2] | Potency [3] | Potency [4]
54.8 µM (active) and inactive: Potency [6]

CN(N=O)C(=O)N[C@@H]1[C@@H](O)[C@H](O)[C@@H](CO)O[C@@H]1O
inactive: Potency [1] | Potency [2] | Potency [3] | Potency [4] | Potency [6] | max activation [12] -0.687% | Potency [15] | outcome [13] | Potency [7] | Potency [8] | Potency [9] | Potency [10] | Potency [11] | Potency [14]

CC12CCC(CC1)C(C)(C)O2
31.3 µM (active) and inactive: Potency [10]
inactive: Potency [1] | Potency [2] | Potency [3] | Potency [4] | Potency [6] | max activation [12] -0.857% | Potency [15] | outcome [13] | Potency [7] | Potency [8] | Potency [9] | Potency [11] | Potency [14]

O=C1O[C@H]([C@@H](O)CO)C(O)=C1O
inactive and 19.5 µM (active): Potency [10]
inactive: Potency [1] | Potency [2] | Potency [3] | Potency [4] | Potency [6] | max activation [12] -0.298% and -0.0182% | Potency [15] | outcome [13] | Potency [7] | Potency [8] | Potency [9] | Potency [11] | Potency [14]
